# Several values for one entry are separate records, joined by “and”; a condition that tells them apart may be missing. Equal values may be shown once. Results filed as inconclusive are left out. Activity calls are given as the source filed them. Calls come from the whole dose curve; as a rule, active = well fitted activation curve with a large enough effect in the repeat runs; inconclusive = weak or mixed curves; inactive = no such curve, though single readings can be large or run the other way.
# Target: Nuclear receptor subfamily 1 group I member 2 (Homo sapiens) (UniProt O75469)
# Assay: Human pregnane X receptor (PXR) small molecule agonists, qHTS assay (AID 1346982); note: nearly all actives have a fitted effect of over 35% in size
# Settings: PXR-Luc HepG2, CYP3A4 luciferase reporter, 24 h; series mostly up to 92.4 µM; activation: at the top concentration
# Text: National Center for Advancing Translational Sciences [NCATS]
# NIH Chemical Genomics Center [NCGC]
# U.S. Environmental Protection Agency [EPA]
# National Institutes of Environmental Health Sciences [NIEHS]
# National Toxicology Program [NTP]
# The human pregnane X receptor (hPXR) regulates the expression of several drug metabolizing enzymes and induction of these proteins is a major mechanism for developing drug resistance in cancer. One such key enzyme catalyzing the drug metabolism is cytochrome P450 3A4 (CYP3A4). Changes in CYP3A4 expression affect drug metabolism, thereby reducing the therapeutic efficacy and altering toxicological response to a drug and which finally causes adverse drug interaction. To screen Tox21 libraries for compounds that activate hPXR-mediated CYP3A4 gene expression, PXR-Luc HepG2 cells were used.
# PXR-Luc HepG2 cells were dispensed at 2,000 per well in 5uL of assay medium containing 5% charcoal-stripped FBS into white solid bottom 1536-well plates (Corning Life Sciences, Corning, NY) using a Multidrop Combi (Thermo Scientific, Waltham, MA) dispenser. The assay plates were incubated at 37 C and 5% CO2 for 5hr, and then 23nL of compounds dissolved in DMSO and positive control were transferred using a Pintool station (Wako, San Diego, CA). The assay plates were incubated at 37C and 5% CO2 for 24hr. For luciferase read, 4uL of ONE-Glo reagent (Promega Corporation, Madison, WI) was added to each well of the assay plates using Flying Reagent Dispenser (FRD, Aurora Discovery, San Diego, CA) and incubated the assay plates at room temperature for 30min. The luminescence signal was quantified using a ViewLux plate reader (Perkin Elmer, Shelton, CT).
# % is set by controls: 0 for no effect and ±100 for the full control effect; potency is the fitted concentration of half-maximal effect.
# Nuclear receptor subfamily 1 group I member 2 (Homo sapiens), sequence (O75469 whole entry, looked up): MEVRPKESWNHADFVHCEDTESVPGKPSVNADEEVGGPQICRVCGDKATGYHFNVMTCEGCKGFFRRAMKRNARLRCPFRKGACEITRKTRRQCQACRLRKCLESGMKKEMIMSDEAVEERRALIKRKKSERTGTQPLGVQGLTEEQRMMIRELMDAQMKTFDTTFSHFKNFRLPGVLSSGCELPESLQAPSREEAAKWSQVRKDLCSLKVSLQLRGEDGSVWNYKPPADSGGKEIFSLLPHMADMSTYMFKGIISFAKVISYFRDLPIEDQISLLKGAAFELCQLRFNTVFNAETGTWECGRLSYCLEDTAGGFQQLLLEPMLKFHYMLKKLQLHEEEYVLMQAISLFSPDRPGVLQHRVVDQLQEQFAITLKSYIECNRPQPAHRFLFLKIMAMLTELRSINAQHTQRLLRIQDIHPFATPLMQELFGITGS
Compound,activation,Potency
CCCCCCCCSCCO,5.5% (inactive),–
COc1ccc(C(=O)c2cccc(O)c2)c(OC)c1,–,61 µM (active)
O=[N+]([O-])c1cccc(S(=O)(=O)NCCNS(=O)(=O)c2cccc([N+](=O)[O-])c2)c1,–,13.3 µM (active)
CC(=O)CC(c1ccc([N+](=O)[O-])cc1)c1c(O)c2ccccc2oc1=O (stereo not given),-5.93% [at 42.5 µM] (inactive),–
CNC(=O)N(c1ccccc1)c1ccccc1,–,48.8 µM (active)
CCCCC(CC)C(=O)OCCOCCOCCOCCOC(=O)C(CC)CCCC (stereo not given),–,48.6 µM (active)
CCc1c2c(nc3ccc(OC(=O)N4CCC(N5CCCCC5)CC4)cc13)-c1cc3c(c(=O)n1C2)COC(=O)[C@]3(O)CC,24.8% [at 42.5 µM] (inactive),–
O=C(N/N=C/c1ccc([N+](=O)[O-])o1)c1ccc(O)cc1,-70.7% [at 42.5 µM] (inactive),–
CC(C)(C)CC(C)(C)c1ccc(OCCO)cc1,–,15.3 µM (active)
CN(C)C(=O)Nc1ccc(Oc2ccc(Cl)cc2)cc1,–,10.9 µM (active)
CCCCCCCCCOC(C)=O,0.605% (inactive),–
CC[C@H](NC(=O)c1cc(F)ccc1NS(=O)(=O)c1cccc2cccnc12)c1ccccc1,–,0.46 µM (active)
CCOC(=O)c1ccccc1C,1.44% (inactive),–
CCN(Cc1cccc(S(=O)(=O)O)c1)c1ccc(C(=C2C=CC(=[N+](CC)Cc3cccc(S(=O)(=O)[O-])c3)C=C2)c2ccccc2)cc1,5.54% [at 42.5 µM] (inactive),–
OCC1CC=CCC1 (stereo not given),4.26% (inactive),–
CCOc1cc(N)c(Cl)cc1C(=O)NCC1CN(Cc2ccc(F)cc2)CCO1 (stereo not given),–,5.31 µM (active)
CC(Cl)C(Cl)Cl (stereo not given),19.7% (inactive),–
CN1Cc2cc(C(=O)N3CCC(C4CCNCC4)CC3)ccc2N[C@@H](CC(=O)O)C1=O,-0.915% [at 42.5 µM] (inactive),–
CC1(C)C(=O)N(Br)C(=O)N1Cl,17.8% (inactive),–
CCOC(=O)c1ccccc1OC,-4.24% (inactive),–

Compound,activation,Potency
NC(=O)N(O)[C@@H]1C=C[C@H](Oc2cccc(Oc3ccc(F)cc3)c2)C1,–,19.3 µM (active)
Brc1cc(-c2ccc(Br)c(Br)c2Br)cc(Br)c1Br,–,30.2 µM (active)
COCc1c(C(C)C)nc(C(C)C)c(/C=C/[C@@H](O)C[C@@H](O)CC(=O)O)c1-c1ccc(F)cc1,–,15 µM (active) and 10.8 µM (active)
Cc1cc(OI)c(C(C)C)cc1-c1cc(C(C)C)c(OI)cc1C,–,29.8 µM (active)
CN1CCN(c2c(F)cc3c(=O)c(C(=O)O)cn4c3c2OCN4C)CC1,-8.38% [at 19 µM] (inactive),–
CCCCOC(=O)CCS,-15.5% (inactive),–
O=C(CS)OCCOC(=O)CS,7.49% (inactive),–
CCCCCCCCCCCC[N+](C)(C)CC(=O)[O-],-7.57% (inactive),–
Cc1oncc1C(=O)Nc1ccc(C(F)(F)F)cc1,–,12.2 µM (active) and 1.5 µM (active)
O=Cc1c(Cl)cccc1Cl,-2.48% (inactive),–
CCNC(=O)N1CCN(CCCC(c2ccc(F)cc2)c2ccc(F)cc2)CC1,–,26.6 µM (active)
COC(=O)CC(=O)C(C)(C)C,15.1% (inactive),–
Nc1ccc(C(=O)OCCCOC(=O)c2ccc(N)cc2)cc1,–,54.5 µM (active)
COCC(O)CO (stereo not given),3.07% (inactive),–
Cc1ccnc2ccccc12,13.9% (inactive),–
CCOC(=N)CC(=O)OCC,-3.9% (inactive),–
O=C(O)c1ccc(CO)o1,-3.22% (inactive),–
CCc1nn(CCCN2CCN(c3cccc(Cl)c3)CC2)c(=O)n1CCOc1ccccc1,–,3.76 µM (active)
O=C(CCCN1CCN(c2ccc(F)cc2)CC1)NC1c2ccccc2CSc2ccccc21 (stereo not given),11.4% [at 42.5 µM] (inactive),–
CN1C(=O)CC(C)(c2ccccc2)C1=O (stereo not given),-8.81% [at 42.5 µM] (inactive),–
